# High-throughput results as filed in PubChem.
# ELG1 genotoxic: induces genotoxicity in HEK293T cells with luciferase-tagged ELG1 | Potency, µM (series often up to 46 µM), for the others: top-dose activity change, positive = activation, actives largely listed as activators | hit rate 1.3% among 330,000 | HEK293T ELG1-luciferase reporter, luminescence, 16 h; further: % of control where 0% means no effect; nearly all actives have a fitted effect of over 60% in size
#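 DMSO vehicle served as control against compound-treated ELG1-luciferase HEK293T cells; exposure lasted 16 hr at 37 °C and 5% CO2, followed by ONE-Glo luminescence detection after 30 min.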
# NPC1 prom act: activates the NPC1 promoter; Huh7 NPC1 promoter luciferase reporter, 24 h; Potency, µM (doses to about 9.22 µM), inactives show top-dose activation, actives largely listed as activators; hit rate 2.4% among 320,000; further: % of control where 0% means no effect; nearly all actives have a fitted effect of over 60% in size
#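 Luminescence from an NPC1 promoter-driven luciferase reporter in stably transfected Huh7 cells was measured after 24 h compound treatment at 37 °C, followed by 10 min ambient incubation with luciferase detection reagent.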
# FLuc counter: inhibits or activates purified firefly luciferase, miR-21 counter-screen; P08659; purified FLuc, Km substrates, luminescence inhibition; Potency, µM (top dose mostly 57.5 µM), for the others: top-dose activity change, negative = inhibition, hits mostly inhibitors; hit rate 6.9% among 360,000;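 further: plate controls were vehicle for no effect and reference inhibitor for full effect; nearly all actives have a fitted effect of over 55% in size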
# Target sequence (P08659 whole entry, looked up): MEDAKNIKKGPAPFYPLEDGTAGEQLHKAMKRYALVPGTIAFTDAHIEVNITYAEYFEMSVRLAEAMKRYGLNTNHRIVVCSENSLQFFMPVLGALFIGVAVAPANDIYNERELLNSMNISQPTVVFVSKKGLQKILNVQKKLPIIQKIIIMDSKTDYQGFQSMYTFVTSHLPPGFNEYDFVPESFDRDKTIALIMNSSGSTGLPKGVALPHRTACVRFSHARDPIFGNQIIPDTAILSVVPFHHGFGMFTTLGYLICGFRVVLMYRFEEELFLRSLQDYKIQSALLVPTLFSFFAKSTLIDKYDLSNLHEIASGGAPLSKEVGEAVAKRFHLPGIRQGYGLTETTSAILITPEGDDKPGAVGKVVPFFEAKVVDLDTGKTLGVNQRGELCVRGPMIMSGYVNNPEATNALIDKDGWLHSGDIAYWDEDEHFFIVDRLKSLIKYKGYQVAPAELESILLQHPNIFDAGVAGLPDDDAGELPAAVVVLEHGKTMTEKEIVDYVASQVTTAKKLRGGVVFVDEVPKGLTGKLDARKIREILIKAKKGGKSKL
#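 Purified P. pyralis luciferase (10nM final) with 10uM D-luciferin and 10uM ATP (Km levels) in 50mM Tris acetate pH 7.5, 10mM Mg acetate, 0.01% Tween-20, 0.05% BSA; qHTS 6-point titration, ~60 µM downward; luminescence read.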
# SMN2 splice enh: increases expression of the SMN2 splice variant; HEK293 SMN2-luciferase splicing reporter, luminescence, 30-36 h; Potency, µM (titrated, usually from 46.1 µM), inactives show at the highest dose activity change, positive = activation, usual class: activators; hit rate 2.8% among 210,000; further: % of control where 0% means no effect; nearly all actives have a fitted effect of over 55% in size
#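 HEK293 cells carry an SMN2 minigene-luciferase reporter in which exon 7 inclusion puts luciferase in frame. Cells were seeded at 2000 cells/well, attached for 10-12 hours, then exposed to compounds for 30-36 hours at 37C before ONE-Glo luminescence.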
# Rab9 promoter act: activators of Rab9 promoter; Huh7 Rab9 promoter-luciferase reporter, luminescence, 24 h; Potency, µM (highest dose often 9.22 µM), for inactives: at the top dose activation, negative = inhibition, actives largely listed as activators; hit rate 2.8% among 320,000; AID 485297; further: % of control where 0% means no effect; nearly all actives have a fitted effect of over 60% in size
#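 Steps: seed 1500 Huh7 Rab9-luc cells per well, rest 2 h at 37 °C; add compound in DMSO; incubate 24 h; add luciferase reagent, 10 min ambient; read luminescence.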
# An asterisk follows results filed as active; ? = inconclusive; · = not tested or not shown; [ ] = another dose, or the depositor's remark. Hits are enriched below; roughly 7.4% of the tested compounds scored in any of these assays. The call rests on the fitted dose curve; in most records, active means well fitted curve in the direction sought with a large enough effect; inconclusive means small, poorly fitted or top-dose-only effect, or another doubt; inactive means no such curve, though single readings can be large; an effect the other way counts as inactive or inconclusive. Potency means the concentration at half of the fitted maximal effect.
SMILES,ELG1 genotoxic,NPC1 prom act,FLuc counter,SMN2 splice enh,Rab9 promoter act
O=C(OCC(=O)N1CCN(C(=O)c2ccco2)CC1)c1cc(-c2ccc(F)cc2)nc2ccccc12,-18.6%,-1.6%,10.7µM*,-7.5%,-13.2%
O=C(Nc1nc2c(F)cccc2s1)c1ccc([N+](=O)[O-])o1,1.9%,3.98µM*,?,·,?
COc1cc2ccccc2cc1C(=O)Nc1ccc(C)cc1,?,17.5%,3.01µM*,·,3.4%
c1ccc(-c2cccc(-c3ccccc3)n2)cc1,5.5%,22.7%,12µM*,·,?
Nc1c(C(=O)Nc2nc3ccccc3s2)sc2nc(-c3cccs3)ccc12,?,?,2.39µM*,?,?
CCOc1ccc(-c2cn3c(n2)sc2cc(C(=O)NCCc4ccc(OC)cc4OC)ccc23)cc1,·,·,-13.4%,1.0%,·
Cc1cccc(NC(=O)CN2C(=O)S/C(=C\c3ccc(-c4cccc(C(=O)O)c4C)o3)C2=O)c1,0.3%,-2.1%,19µM*,27.7%,6.5%
C#CCNC(=O)C1=C[C@H](C2CCCCC2)C[C@H](OCc2ccc(CO)cc2)O1,1.7%,4.0%,-19.2%,·,8.4%
O=C(Cn1c(=O)n2nc(-c3ccccc3)nc2c2ccccc21)Nc1ccccc1C(F)(F)F,·,·,2.3%,-7.0%,·
CCCCN(C)C(=O)c1cc2cc3cc(OC)ccc3nc2o1,-2.0%,?,13.5µM*,?,3.55µM*
Cc1ccc(OCC(=O)Nc2ccccc2[N+](=O)[O-])c(Br)c1,?,3.16µM*,2.39µM*,17.8µM*,2.82µM*
CCOC(=O)C1CCCCN1C(=O)CCc1c(C)nc2cc(-c3ccccc3)nn2c1C (stereo not drawn),-12.7%,9.2%,15.1µM*,-49.2%,-3.0%
CCOc1ccc(Nc2nc(N)c3ccccc3n2)cc1,0.58µM*,0.891µM*,0.426µM*,·,0.708µM*
O=C(O)C1=C[C@@H](c2ccc3c(c2)OCO3)C[C@@H](OCc2ccc(CO)cc2)O1,3.7%,-6.5%,-8.9%,·,2.0%
CCCCOc1ccc(-c2cnc3ccccc3n2)cc1,?,0.398µM*,0.426µM*,1.41µM*,0.447µM*
CC(=O)c1cc2c(cc1NS(=O)(=O)c1ccccc1)OCO2,16.4µM*,11.7%,3.4%,-16.6%,20.1%
Cc1cccn2c(=O)c3cc(C(=O)NCC4CCCO4)c(=N)n(C4CCCC4)c3nc12 (stereo not drawn),2.3%,-1.4%,-1.6%,·,-1.1%
O=C(COC(=O)c1ccco1)c1ccccc1,?,-6.8%,6.01µM*,·,0.2%
COc1cc(C(=O)N2CCN(C(=O)COc3ccc4ccccc4c3)CC2)cc(OC)c1OC,2.2%,8.5%,10.7µM*,-8.2%,0.7%
O=C1C=C(Nc2ccccc2)C(=O)c2ccccc21,7.1%,1.78µM*,3.38µM*,12.6µM*,1µM*
COc1ccc(CCNc2nc(SCc3cccc(Cl)c3)nc3ccccc23)cc1OC,·,·,-1.8%,·,·
CCc1cc(C(=O)Nc2ncccc2O)sc1C,0.326µM*,1.12µM*,1.35µM*,·,2.51µM*
Cc1cc2n(n1)C(c1ccco1)Nc1ccccc1-2 (stereo not drawn),3.3%,-5.7%,0.4%,-2.2%,1.5%
CCOc1cc(/C=C/C(=O)N(CC)CC(=O)NCc2cccs2)cc(Cl)c1OC,-2.3%,-3.7%,2.2%,·,1.9%
CCCn1c(CNc2ccc(Br)cc2)nc2ccccc21,-0.1%,0.9%,16.9µM*,-39.2%,28.2%
SMILES,ELG1 genotoxic,NPC1 prom act,FLuc counter,SMN2 splice enh,Rab9 promoter act
CN(CC(=O)Nc1ccc(F)cc1)C(=O)COC(=O)c1ccccc1,0.2%,-1.5%,0.8%,·,-3.8%
COc1ccc2c(c1)CC/C(=C\c1ccc(C)o1)C2=O,?,2.51µM*,2.39µM*,·,2.82µM*
O=C(Nc1ccc(NC(=O)c2cccs2)cc1)c1ccc(Cl)cc1,·,·,-1.6%,-5.5%,·
O=C(Nc1ccccc1C(=O)N1CCOCC1)c1ccc(Br)cc1,-0.4%,-3.5%,2.1%,·,-2.3%
CCCCCC#CC[C@@H](O)/C=C/C=C/C=C\[C@@H](O)CCCC(=O)O,·,·,·,11.9%,·
CCN(CC)S(=O)(=O)c1ccc2oc(C(=O)N(C)Cc3ccccc3)c(C)c2c1,·,·,0.4%,-13.6%,·
Cc1ccc(C)c(-c2csc(-c3cccnc3)n2)c1,-2.8%,8.1%,?,·,-0.3%
COc1ccc(/C=c2\s/c(=C\C(=O)C(C)(C)C)[nH]c2=O)cc1O,-8.7%,-1.4%,23.9µM*,·,-2.9%
COc1ccccc1OCCCC(=O)Nc1nccs1,?,?,12µM*,·,2.24µM*
CCOC(=O)C1CCCN(C(=O)CCc2nnc(-c3ccc(C(C)=O)s3)o2)C1 (stereo not drawn),18.3µM*,2.51µM*,10.7µM*,·,0.794µM*
CSc1ccc(CCNC(=O)c2ccc3c(c2)nc2n3CCCCC2)cc1,·,·,23.9µM*,·,·
COc1ccc(-c2[nH]n(-c3ccc([N+](=O)[O-])cc3)c(=O)c2C=NCCN2CCNCC2)cc1,?,0.708µM*,0.953µM*,·,0.447µM*
O=C(N/N=C/c1cccs1)c1ccc(NC(=O)c2ccccc2Cl)cc1,-2.7%,1.0%,-3.9%,·,-2.2%
COc1ccc(CCNCC2C(Oc3ccc(Cl)cc3)C(=O)N2c2ccccc2C)cc1OC (stereo not drawn),-7.7%,-1.0%,-2.9%,·,4.5%
Clc1ccc(-n2nnnc2SCc2cn3ccccc3n2)cc1,4.7%,3.4%,1.1%,-6.8%,-2.5%
Cc1ccc(NC(=O)N2CCN(c3nnc(C)c4c(C)n(-c5ccc(Cl)cc5)nc34)CC2)c(C)c1,·,·,-8.1%,·,·
Cc1ccc(OCc2nc3ccccc3n2CCOc2ccc(Cl)cc2)cc1,·,·,-20.3%,-13.1%,·
CC1c2cc3c(cc2CCN1C(=O)c1cccc(F)c1)OCCCO3 (stereo not drawn),-10.9%,-3.5%,-3.9%,·,-1.0%
O=C(Nc1ccccn1)c1sc2cccc(F)c2c1Cl,?,?,0.379µM*,2.51µM*,?
CCc1cc2c(SCC(=O)c3ccccc3)ncnc2s1,?,19.5%,?,8.91µM*,1.5%
Cc1cc(NC(=O)CC2(CC(=O)O)CCCC2)n(C)n1,-0.2%,-4.2%,-0.3%,·,-1.3%
CCc1ccc(-n2c(C)n[nH]c2=S)cc1,2.6%,-1.1%,-1.2%,·,-0.2%
Cc1nc2ccc(C(=O)OCc3ccccc3Br)cc2nc1C,?,3.16µM*,12µM*,8.2%,1.12µM*
FC(F)Oc1ccc(NC(=S)NC2CCSc3ccccc32)cc1 (stereo not drawn),-1.2%,-0.5%,-5.3%,·,5.9%
COc1cccc(C=Nc2cccnc2)c1O,-1.6%,2.1%,-0.2%,6.3%,4.8%
COc1ccc(/C=N/Nc2ncnc(Cl)c2N)cc1OC,10.3%,2.3%,21.3µM*,23.1%,1.9%
CN1C(=O)CC(c2ccco2)Sc2ccccc21 (stereo not drawn),?,-0.8%,-0.6%,?,-22.1%
O=C1c2c(O)ccc(O)c2C(=O)c2c(NCCNCCO)ccc(NCCNCCO)c21,-58.8%,-35.0%[46.1 µM],19µM*,-94.0%,-43.6%[46.1 µM]
